BoNT A protease: BoNT/A light chain protease inhibitors, primary screen, biochemical, flow cytometry, MLPCN library; Botulinum neurotoxin type A light chain protease (Clostridium botulinum A str. ATCC 3502); multiplex microsphere protease substrate cleavage; inhibition, % at 10 µM; 0.17% of 360,000 active; also: plate controls were buffer without enzyme for full effect and enzyme alone for no effect
Anthrax LF inh2: Bacillus anthracis LF protease inhibitors, primary screen, biochemical, multiplex microsphere, MLPCN library. Lethal factor (Bacillus anthracis), P15917. multiplex microsphere protease cleavage assay. inhibition, % at 10 µM. 0.12% of 360,000 active. AID 588501, 2011; also: plate controls were buffer without enzyme for full effect and enzyme alone for no effect
BoNT-F LC inh: BoNT/F light chain protease inhibitors, primary screen, biochemical, flow cytometry, MLPCN library; Botulinum neurotoxin type F light chain protease (Clostridium botulinum); Multiplex microsphere protease cleavage assay; inhibition, % at 10 µM; 0.22% of 360,000 active; in the data active = inhibition above about 35%, passing the limit was not always enough; inconclusive = no clear call, values can overlap the other calls; also: plate controls were buffer without enzyme for full effect and enzyme alone for no effect
Autofluor counter: counter-screen for toxin protease inhibitors: compound fluorescence. compound autofluorescence counterscreen, microsphere flow cytometry; hits give high values. AID 624483. 3.1% of 360,000 active. fluorescence intensity (test concentration not listed); in the data active = fluorescence intensity above about 16000; inconclusive = no clear call, values can overlap the other calls
* hit, by the source's call. Rows were chosen to be rich in hits. Some 3.5% of all compounds tested hit in one or more screens of this group. Rule as the data show it, unless noted: active = inhibition above about 30%; inconclusive = no clear call, values can overlap the other calls; inactive = below that.

For CN(C)CCN1CCN(C2CN(Cc3cn(Cc4ccccc4)nn3)S(=O)(=O)C2)CC1 (stereo unspecified) the results were BoNT A protease 0, Anthrax LF inh2 -3, BoNT-F LC inh -9 and Autofluor counter 5978.
`Cc1c(NC(=O)c2cc(=O)[nH]c3ccccc23)c(=O)n(-c2ccccc2)n1C` gave BoNT A protease -3, Anthrax LF inh2 0, BoNT-F LC inh -5 and Autofluor counter 17099*.
CC1(C(=O)O)CCCN1C(=O)c1cccc2ccccc12 (stereo unspecified) was read as BoNT A protease 0, Anthrax LF inh2 0, BoNT-F LC inh 0 and Autofluor counter 3808.
Screening CC1Cc2ccccc2N1C(=O)CN1C(=O)COc2ccccc21 (stereo unspecified) returned BoNT A protease 0, Anthrax LF inh2 3, BoNT-F LC inh -9 and Autofluor counter 3595.
CCOC(=O)c1ccc(NC(=O)N2CCN(S(C)(=O)=O)CC2)cc1 was read as BoNT A protease -3, Anthrax LF inh2 -6, BoNT-F LC inh -6 and Autofluor counter 17414*.
`Cc1ccc2nsnc2c1S(=O)(=O)N1CCOCC1` gave BoNT A protease -2, Anthrax LF inh2 -4, BoNT-F LC inh -3 and Autofluor counter 22875*.
Screening Cc1ccc(C(=O)CSc2nc3ccccc3c(=O)[nH]2)cc1C returned BoNT A protease 0, Anthrax LF inh2 0, BoNT-F LC inh 12 and Autofluor counter 4835.
`CCOC(=O)C1CC(=NO)c2ccc(OC)c(OC)c2C1` (stereo unspecified) gave BoNT A protease 0, Anthrax LF inh2 -2, BoNT-F LC inh -9 and Autofluor counter 3557.
Screening COc1ccc(-c2nn(-c3ccccc3)cc2/C=C2/SC(=S)N(CCC(=O)O)C2=O)c(C)c1 returned BoNT A protease 0, Anthrax LF inh2 37*, BoNT-F LC inh -13 and Autofluor counter 2885.
CC(C)N(Cc1nc(-c2ccccc2)no1)C(=O)C1CCCCC1 was read as BoNT A protease 0, Anthrax LF inh2 -5, BoNT-F LC inh 0 and Autofluor counter 23062*.
For COc1cccc(NC(=O)N(CCCN2CCOCC2)C(C)c2cc3ccccc3o2)c1 (stereo unspecified) the results were BoNT A protease 3, Anthrax LF inh2 1, BoNT-F LC inh 4 and Autofluor counter 21426*.
Screening COc1ccc2c(c1)C(CC(C)=O)N(c1ccc(-c3cccs3)cc1)C(c1ccsc1)=C2 (stereo unspecified) returned BoNT A protease 8, Anthrax LF inh2 -8, BoNT-F LC inh -9 and Autofluor counter 3905.
CCCCn1c(O)c(C(C)=NCCCN(CC)CC)c(=O)[nH]c1=O was read as BoNT A protease 0, Anthrax LF inh2 -3, BoNT-F LC inh -4 and Autofluor counter 23379*.
`c1ccc(-c2nc3nc4ccccc4nc3n2CC2CCCO2)cc1` (stereo unspecified) gave BoNT A protease 1, Anthrax LF inh2 -4, BoNT-F LC inh 4 and Autofluor counter 4262.
`CN(C(=O)CSc1nc(-c2ccccc2)cn1N)C(c1ccccc1)c1ccccc1` gave BoNT A protease -4, Anthrax LF inh2 -11, BoNT-F LC inh -5 and Autofluor counter 24699*.
Screening Cc1ccc(S(=O)(=O)N2C[C@]3(O)C[C@@H]4C(=O)N(c5ccccc5)C(=O)[C@@H]4C[C@]3(OC(=O)NCC3CCCCC3)C2)cc1 returned BoNT A protease 0, Anthrax LF inh2 -4, BoNT-F LC inh -4 and Autofluor counter 3660.
CCN1C(=O)[C@H]2[C@@H](c3ccc(-c4ccccc4)cc3)N3CCCC[C@@]3(C(=O)OC)[C@H]2C1=O was read as BoNT A protease 0, Anthrax LF inh2 -5, BoNT-F LC inh -7 and Autofluor counter 4213.
CCN(CC)CCNC(=O)c1ccc(NC(=O)Cc2ccsc2)cc1 was read as BoNT A protease 0, Anthrax LF inh2 3, BoNT-F LC inh 0 and Autofluor counter 6089.
COC(=O)c1ccccc1NC(=O)Nc1cc(C)ccn1 was read as BoNT A protease 0, Anthrax LF inh2 -1, BoNT-F LC inh 0 and Autofluor counter 2026.
For CCCCCOc1ccc(/C=C/c2c([N+](=O)[O-])c(=O)n(C)c(=O)n2C)cc1 the results were BoNT A protease -1, Anthrax LF inh2 4, BoNT-F LC inh -3 and Autofluor counter 3595.
Screening CC(=O)Nc1ccc(S(=O)(=O)NCc2ccc(C)cc2)cc1 returned BoNT A protease 0, Anthrax LF inh2 0, BoNT-F LC inh 3 and Autofluor counter 4322.
For Cc1nc2sc(C(=O)O)c(N)c2c2c1COC(C)(C)C2 the results were BoNT A protease 3, Anthrax LF inh2 0, BoNT-F LC inh -18 and Autofluor counter 3947.
For CC1(c2nnnn2-c2ccc3c(c2)OCCO3)CCC(=O)N1Cc1ccc(F)cc1 (stereo unspecified) the results were BoNT A protease -1, Anthrax LF inh2 2, BoNT-F LC inh -6 and Autofluor counter 6266.
For C#CC1(NC(=S)Nc2cccc(OC)c2)CCCCC1 the results were BoNT A protease 0, Anthrax LF inh2 2, BoNT-F LC inh 2 and Autofluor counter 3432.
Cc1ccc(-n2[nH]c(=O)c3cccnc32)cc1 was read as BoNT A protease -2, Anthrax LF inh2 -5, BoNT-F LC inh -3 and Autofluor counter 16502*.
`O=C(OCc1ccc(Cl)cc1)c1ccccc1C(=O)c1ccccc1` gave BoNT A protease -3, Anthrax LF inh2 -12, BoNT-F LC inh -8 and Autofluor counter 17651*.
CCCCn1c(SCC(=O)Nc2nnc(C(C)C)s2)nc2c1c(=O)n(C)c(=O)n2C was read as BoNT A protease 0, Anthrax LF inh2 0, BoNT-F LC inh 1 and Autofluor counter 20755*.
`CCOc1ccc2nc(N3CCCCCC3)sc2c1` gave BoNT A protease 0, Anthrax LF inh2 -4, BoNT-F LC inh -4 and Autofluor counter 16527*.
`FC(F)(F)c1nc2ncc(Cl)cc2[nH]1` gave BoNT A protease -1, Anthrax LF inh2 0, BoNT-F LC inh 0 and Autofluor counter 20866*.
Screening CCOC(=O)N1CCN(CC(=O)Nc2c(C(=O)OC)[nH]c3cc(C)ccc23)CC1 returned BoNT A protease -2, Anthrax LF inh2 0, BoNT-F LC inh -3 and Autofluor counter 23057*.
For O=C(CC1NCCNC1=O)Nc1ccc(Cl)c(Cl)c1 (stereo unspecified) the results were BoNT A protease 0, Anthrax LF inh2 0, BoNT-F LC inh -5 and Autofluor counter 2212.
O=C(NCSC1=NCCS1)c1ccccc1 was read as BoNT A protease -4, Anthrax LF inh2 1, BoNT-F LC inh -6 and Autofluor counter 24719*.
`CC(=NNC(=O)COc1cccc(C)c1)c1cccnc1` gave BoNT A protease 0, Anthrax LF inh2 4, BoNT-F LC inh 0 and Autofluor counter 7673.
`COc1cc(C(=O)N2CCCC(c3cc(C(=O)NCc4ccccc4)no3)C2)cc(OC)c1C` (stereo unspecified) gave BoNT A protease -1, Anthrax LF inh2 -7, BoNT-F LC inh -8 and Autofluor counter 4176.
Screening COc1ccccc1NC(=O)CN1CCN(CC(=O)Nc2ccc(F)cc2F)CC1 returned BoNT A protease -2, Anthrax LF inh2 -3, BoNT-F LC inh -9 and Autofluor counter 3027.
Screening CCc1ccc(CNC(=O)C2CCCN(c3nnc(C)c4c(C)n(-c5ccccc5)nc34)C2)cc1 (stereo unspecified) returned BoNT A protease 0, Anthrax LF inh2 4, BoNT-F LC inh 30 and Autofluor counter 20786*.
C=CCn1c(CCNC(=O)c2cccs2)nnc1SCC(=O)Nc1cccc(Cl)c1C was read as BoNT A protease inconclusive, Anthrax LF inh2 1, BoNT-F LC inh -3 and Autofluor counter 20193*.

Screening data: PubChem BioAssay, NMMLSC
